Reference: PubChem BioAssay (Tox21)
Values joined by “and” are separate entries in the source; they are usually repeats but may differ in a detail not shown here. Equal entries are not always repeated. Records with an inconclusive call do not appear. Active and inactive are the calls of the source. Unless noted, calls come from the whole dose curve; as a rule, active = well fitted curve in the direction sought with a large enough effect in the repeat runs; inconclusive = weak or mixed curves; inactive = no such curve, though single readings can be large; an effect the other way counts as inactive or inconclusive.

Key:
[1] = biological target: Thyrotropin receptor (Homo sapiens) (UniProt P16473); test: qHTS assay to identify small molecule agonists of the thyroid stimulating hormone receptor (TSHR) signaling pathway (AID 1224843; calls by dose curve; note: nearly all actives have a fitted effect of over 45% in size)
Summary of the method: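 TSHR-HEK293 cells in agonist mode, 30 min room-temperature step, then cAMP measured by competitive HTRF (cAMP-d2 with anti-cAMP cryptate) after 1 h at room temperature. Tested at 15 concentrations in triplicate.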

[2] = qHTS assay to identify small molecule agonists of the hypoxia (HIF-1) signaling pathway - cell viability counter screen (AID 1224844; calls by dose curve; note: nearly all actives have a fitted effect of over 50% in size)
Summary of the method: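 Luminescent ATP content (CellTiter-Glo, 30 min, room temperature) served as the viability measure in HRE-bla ME-180 cells exposed to compounds for 17 hrs in low-serum medium (0.5% dialyzed FBS).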

[3] = qHTS assay to identify small molecule agonists of H2AX (AID 1224845; active = well fitted activation curve with a large enough effect in the signal ratio in the repeat runs, not every such curve was filed as active; the % refers to the signal ratio)
Summary of the method: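 Wild-type CHO-K1 cells, plated overnight, exposed 3hr at 37C to 15 concentrations (0.76% DMSO final). Lysed, then HTRF anti-pH2AX (S139) cryptate and anti-H2AX-d2 antibodies, 24 hr room temperature; 665/620 nm emission read.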

[4] = qHTS assay to identify small molecule agonists of the hypoxia (HIF-1) signaling pathway (AID 1224846; active = well fitted activation curve with a large enough effect in the signal ratio in the repeat runs, not every such curve was filed as active; the % refers to the signal ratio)
Summary of the method: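 Measured by blue/green FRET after loading CCF4-AM: beta-lactamase expressed from a hypoxia response element in ME-180 cells. Test agents were delivered in DMSO and left 17 hrs; cells had been plated 5 hrs earlier in low-serum (0.5% dialyzed FBS) medium.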

[5] = qHTS assay to identify small molecule agonists of H2AX - cell viability counter screen (AID 1224847; calls by dose curve; note: top concentration of the series differs between compounds; nearly all actives have a fitted effect of over 30% in size)
Summary of the method: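 Read-out: CellTiter-Glo luminescence, 30 min RT. Cells: wild-type CHO-K1, 1000/well, 10% FBS, plated overnight at 37C. Treatment: 15 concentrations, 3 hr, 37C, 0.76% DMSO.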

[6] = qHTS RealTime-Glo MT Cell Viability Assay in HepG2 cells - 24 hour (AID 1224867); note: nearly all actives have a fitted effect of over 50% in size
Summary of the method: (§1)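 HepG2 suspension premixed with RealTime-Glo reagents is plated at 600 cells per well and left 5 h at 37 C/5% CO2. Compounds in DMSO then go in, and bioluminescence reflecting viable cell number is recorded over 40 h.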

[7] = qHTS RealTime-Glo MT Cell Viability Assay in HEK293 cells - 32 hour (AID 1224868); note: top concentration of the series differs between compounds; nearly all actives have a fitted effect of over 50% in size
Summary of the method: (§2)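 Reads taken at 0, 8, 16, 24, 32 and 40 h from the same wells. HEK293 cells (600/well) carried RealTime-Glo reagents from seeding, with compound added after a 5 h settle at 37 C.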

[8] = A CellTox Green Cytotoxicity Assay to monitor cytotoxicity in HEK293 cells - 0 hour (AID 1224869); note: nearly all actives have a fitted effect of over 50% in size
Summary of the method: (§3)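 Each value comes from one timepoint of a single continuous run in which HEK293 cells with CellTox Green were exposed to compound for up to 40 h at 37 C, dye fluorescence rising with cell death.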

[9] = qHTS RealTime-Glo MT Cell Viability Assay in HepG2 cells - 40 hour (AID 1224870); note: nearly all actives have a fitted effect of over 50% in size
Summary of the method: (§4)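 HepG2 cells (600/well) mixed with RealTime-Glo MT reagent, settled 5 h at 37 C/5% CO2 before compound addition. Nonlytic NanoLuc luminescence from viable-cell prosubstrate reduction read repeatedly during 40 h treatment at 37 C.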

[10] = A CellTox Green Cytotoxicity Assay to monitor cytotoxicity in HEK293 cells - 40 hour (AID 1224871); note: nearly all actives have a fitted effect of over 45% in size
Summary of the method: as §3

[11] = qHTS RealTime-Glo MT Cell Viability Assay in HEK293 cells - 16 hour (AID 1224872)
Summary of the method: as §2

[12] = qHTS RealTime-Glo MT Cell Viability Assay in HepG2 cells - 8 hour (AID 1224873); note: nearly all actives have a fitted effect of over 55% in size
Summary of the method: as §4

[13] = qHTS RealTime-Glo MT Cell Viability Assay in HEK293 cells - 40 hour (AID 1224874); conditions: RealTime-Glo luminescence; max response: hits give low values; note: nearly all actives have a fitted effect of over 50% in size
Summary of the method: (§5)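 qHTS format; HEK293 cells with NanoLuc/prosubstrate reagent, 37 C/5% CO2 for 5 h pre-dosing; compounds 23 nL in DMSO; luminescence at each time point reflects viable cells.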

[14] = A CellTox Green Cytotoxicity Assay to monitor cytotoxicity in HEK293 cells - 24 hour (AID 1224875); note: series mostly up to about 77 µM; nearly all actives have a fitted effect of over 45% in size
Summary of the method: as §3

[15] = A CellTox Green Cytotoxicity Assay to monitor cytotoxicity in HepG2 cells - 16 hour (AID 1224876); note: nearly all actives have a fitted effect of over 45% in size
Summary of the method: (§6)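 Continuous culture of HepG2 cells with a membrane-impermeant DNA dye; rising fluorescence marks dead cells. Compound exposure lasted up to 40 h at 37 C, with reads every 8 h from 0 h.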

[16] = qHTS RealTime-Glo MT Cell Viability Assay in HepG2 cells - 32 hour (AID 1224877); note: nearly all actives have a fitted effect of over 55% in size
Summary of the method: as §1

[17] = A CellTox Green Cytotoxicity Assay to monitor cytotoxicity in HepG2 cells - 24 hour (AID 1224878); note: nearly all actives have a fitted effect of over 45% in size
Summary of the method: as §6

[18] = A CellTox Green Cytotoxicity Assay to monitor cytotoxicity in HepG2 cells - 40 hour (AID 1224879); note: nearly all actives have a fitted effect of over 40% in size
Summary of the method: as §6

[19] = qHTS RealTime-Glo MT Cell Viability Assay in HEK293 cells - 0 hour (AID 1224880)
Summary of the method: as §5

[20] = qHTS assay to identify small molecule antagonists of the estrogen related receptor (ERR) signaling pathway from Tox21 library (AID 1224848); note: nearly all actives have a fitted effect of over 50% in size
Summary of the method: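 ERR reporter cell line (from NTP) seeded 2,000 cells/well, rested 6 h at 37 C/5% CO2, then pin-dosed with compounds in DMSO. After 18 h at 37 C, ONE-Glo added; luminescence read after 30 min at room temperature.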
% is set by controls: 0 for no effect and ±100 for the full control effect.

Chain of Thyrotropin receptor (Homo sapiens) (P16473 whole entry, looked up): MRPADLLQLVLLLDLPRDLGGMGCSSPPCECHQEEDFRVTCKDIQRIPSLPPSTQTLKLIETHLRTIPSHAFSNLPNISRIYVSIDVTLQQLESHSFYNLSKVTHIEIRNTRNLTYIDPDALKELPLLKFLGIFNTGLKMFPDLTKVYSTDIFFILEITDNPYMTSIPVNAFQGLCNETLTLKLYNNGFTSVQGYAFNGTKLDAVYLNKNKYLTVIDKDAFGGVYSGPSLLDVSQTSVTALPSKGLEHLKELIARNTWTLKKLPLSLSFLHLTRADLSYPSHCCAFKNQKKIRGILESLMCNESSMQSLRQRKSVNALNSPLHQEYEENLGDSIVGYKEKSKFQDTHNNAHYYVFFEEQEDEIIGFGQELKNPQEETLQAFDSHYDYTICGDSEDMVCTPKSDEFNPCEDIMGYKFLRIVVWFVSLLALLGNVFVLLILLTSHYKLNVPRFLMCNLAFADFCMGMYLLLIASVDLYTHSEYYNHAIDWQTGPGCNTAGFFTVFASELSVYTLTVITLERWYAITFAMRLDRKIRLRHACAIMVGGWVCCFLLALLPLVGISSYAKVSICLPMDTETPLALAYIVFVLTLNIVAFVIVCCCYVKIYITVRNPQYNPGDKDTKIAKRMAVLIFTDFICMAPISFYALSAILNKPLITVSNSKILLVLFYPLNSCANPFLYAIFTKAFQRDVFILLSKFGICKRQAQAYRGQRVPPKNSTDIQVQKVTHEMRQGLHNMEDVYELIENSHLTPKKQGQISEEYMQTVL

CC(=O)OCCOC(C)=O
inactive: outcome [1] | outcome [2] | outcome [3] | outcome [4] | outcome [5] | Potency [6] | Potency [7] | outcome [8] | outcome [9] | Potency [10] | Potency [11] | Potency [12] | max response [13] -0.882% and 2.01% | Potency [14] | outcome [15] | outcome [16] | Potency [17] | Potency [18] | outcome [19]

CCO[Si](CCCN)(OCC)OCC
inactive: outcome [1] | outcome [2] | outcome [3] | outcome [4] | outcome [5] | outcome [20] | Potency [6] | Potency [7] | outcome [8] | outcome [9] | Potency [10] | Potency [11] | Potency [12] | max response [13] -7.12% and 0.455% | Potency [14] | outcome [15] | outcome [16] | Potency [17] | Potency [18] | outcome [19]

Nc1ccc(Cl)c(N)c1
inactive: outcome [1] | outcome [2] | outcome [3] | outcome [4] | outcome [5] | Potency [6] | Potency [7] | outcome [8] | outcome [9] | Potency [10] | Potency [11] | Potency [12] | max response [13] -8.1% and -8.99% | Potency [14] | outcome [15] | outcome [16] | Potency [17] | Potency [18] | outcome [19]

CSc1ccc(Cl)cc1
inactive: outcome [1] | outcome [2] | outcome [3] | outcome [4] | outcome [5] | Potency [6] | Potency [7] | outcome [8] | outcome [9] | Potency [10] | Potency [11] | Potency [12] | max response [13] -0.983% and -3.28% | Potency [14] | outcome [15] | outcome [16] | Potency [17] | Potency [18] | outcome [19]

C=CC[N+](C)(C)CC=C
inactive: outcome [1] | outcome [2] | outcome [3] | outcome [4] | outcome [5] | Potency [6] | Potency [7] | outcome [8] | outcome [9] | Potency [10] | Potency [11] | Potency [12] | max response [13] 2.31% and 7.96% | Potency [14] | outcome [15] | outcome [16] | Potency [17] | Potency [18] | outcome [19]

CCCOC(=O)c1ccccc1
inactive: outcome [1] | outcome [2] | outcome [3] | outcome [4] | outcome [5] | outcome [20] | Potency [6] | Potency [7] | outcome [8] | outcome [9] | Potency [10] | Potency [11] | Potency [12] | max response [13] 4.73% and -2.32% | Potency [14] | outcome [15] | outcome [16] | Potency [17] | Potency [18] | outcome [19]

COc1ccc(OC)cc1
inactive: outcome [1] | outcome [2] | outcome [3] | outcome [4] | outcome [5] | outcome [20] | Potency [6] | Potency [7] | outcome [8] | outcome [9] | Potency [10] | Potency [11] | Potency [12] | max response [13] 5.27% and 14.7% | Potency [14] | outcome [15] | outcome [16] | Potency [17] | Potency [18] | outcome [19]

O=C(O)CCCCCCCCC(=O)O
inactive: outcome [1] | outcome [2] | outcome [3] | outcome [4] | outcome [5] | outcome [20] | Potency [6] | Potency [7] | outcome [8] | outcome [9] | Potency [10] | Potency [11] | Potency [12] | max response [13] 1.05% and 1.59% | Potency [14] | outcome [15] | outcome [16] | Potency [17] | Potency [18] | outcome [19]

CCc1ccccc1CC
inactive: outcome [1] | outcome [2] | outcome [3] | outcome [4] | outcome [5] | outcome [20] | Potency [6] | Potency [7] | outcome [8] | outcome [9] | Potency [10] | activity change, negative = cytotoxicity [11] 1.28% [at 15.8 µM] | Potency [12] | max response [13] 10.8% and 1.1% | Potency [14] | outcome [15] | outcome [16] | Potency [17] | Potency [18] | outcome [19]

O=C(O)c1cc2ccccc2cc1O
inactive: outcome [1] | outcome [2] | outcome [3] | outcome [4] | outcome [5] | outcome [20] | Potency [6] | Potency [7] | outcome [8] | outcome [9] | Potency [10] | Potency [11] | Potency [12] | max response [13] -2.62% and 6.1% | Potency [14] | outcome [15] | outcome [16] | Potency [17] | Potency [18] | outcome [19]

Cc1ccc([N+](=O)[O-])cc1S(=O)(=O)O
inactive: outcome [1] | outcome [2] | outcome [3] | outcome [4] | outcome [5] | outcome [20] | Potency [6] | Potency [7] | outcome [8] | outcome [9] | Potency [10] | Potency [11] | Potency [12] | max response [13] 6.39% and 7.52% | Potency [14] | outcome [15] | outcome [16] | Potency [17] | Potency [18] | outcome [19]

CC(CCl)OP(=O)(OC(C)CCl)OC(C)CCl (stereo unspecified)
inactive: outcome [1] | outcome [2] | outcome [3] | outcome [4] | outcome [5] | outcome [20] | Potency [6] | Potency [7] | outcome [8] | outcome [9] | Potency [10] | Potency [11] | Potency [12] | max response [13] -21.3% and -15.3% | Potency [14] | outcome [15] | outcome [16] | Potency [17] | Potency [18] | outcome [19]

CCCCCC(=O)O
inactive: outcome [1] | outcome [2] | outcome [3] | outcome [4] | outcome [5] | outcome [20] | Potency [6] | Potency [7] | outcome [8] | outcome [9] | Potency [10] | Potency [11] | Potency [12] | max response [13] 18.5% and 15.2% | Potency [14] | outcome [15] | outcome [16] | Potency [17] | Potency [18] | outcome [19]
